Structures are written as SMILES. Among all 7,700 compounds or so, about 15 (0.2%) were called active. Roughly 6% stayed inconclusive and do not appear here. This is one part of a sample in which actives are shown more often than they occur. A number with no mark means an inactive call.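 How the source made its calls: active means more than half of replicate wells with inhibition above about 18% (limit read from the data, passing the limit was not always enough); inconclusive means exactly half of replicate wells above that limit; inactive means fewer than half of replicates above it.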

The assay concerns the target Regulator of chromosome condensation (Homo sapiens) + GTP-binding nuclear protein Ran (Homo sapiens) + Importin subunit beta-1 (Homo sapiens) (UniProt P18754+P62826+Q14974). The assay can be described thus: RanGTP/importin-beta interaction disruptors – biochemical, CFP-Ran/YFP-importin-beta FRET, RCC1, cell-free, primary screen (AID 434961).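 Further: 0% = DMSO wells and 100% inhibition = RanGDP control wells on each plate.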 As to conditions: active compounds read high, concentration not given here.
Take `C[C@@H]1CN([C@@H](C)CO)C(=O)c2cc(NC(=O)Nc3ccc4c(c3)OCO4)ccc2O[C@@H]1CN(C)C`: the inhibition (usually the drop in the measured response relative to a control, in per cent) was -2.36%. Consider `C[C@H]1CCCCO[C@@H](CN(C)S(=O)(=O)c2ccccc2)[C@@H](C)CN([C@@H](C)CO)C(=O)c2cc(N(C)C)ccc2O1`, for which the inhibition was 1.05%. With `C[C@@H]1CCCCO[C@@H](CN(C)C(=O)CCCN(C)C)[C@H](C)CN([C@@H](C)CO)C(=O)c2cc(N(C)C)ccc2O1`, the inhibition was 1.1%. Turning to `C[C@H](CO)N1C[C@H](C)[C@H](CN(C)C(=O)c2ccncc2)OCCCC[C@H](C)Oc2ccc(NS(=O)(=O)c3ccccc3)cc2C1=O`, the inhibition was -1.72%. For `C[C@H](CO)N1C[C@H](C)[C@@H](CN(C)C(=O)Nc2ccc(F)cc2)Oc2c(NS(=O)(=O)c3ccc(Cl)cc3)cccc2C1=O`, the inhibition was 2.75%. As to `C[C@@H]1CN([C@H](C)CO)C(=O)Cc2cc(NC(=O)Cc3ccccc3)ccc2O[C@@H]1CN(C)S(=O)(=O)c1cccs1`, the inhibition is -2.73%.

In the case of `Cc1noc(C)c1S(=O)(=O)Nc1ccc2c(c1)CC(=O)N([C@H](C)CO)C[C@H](C)[C@H](CN(C)C(=O)Nc1cccc3ccccc13)O2`, the inhibition is 5.9%. For `C[C@H](CO)N1C[C@H](C)[C@@H](CN(C)C(=O)Nc2cccc3ccccc23)Oc2ccc(NC(=O)NC3CCCCC3)cc2CC1=O`, the inhibition was -2.7%. As for `Cc1noc(C)c1NC(=O)N(C)C[C@@H]1Oc2ccc(NC(=O)C3CC3)cc2CC(=O)N([C@@H](C)CO)C[C@H]1C`, the inhibition was 3.34%. In the case of `C[C@@H]1CCCCO[C@H](CN(C)C)[C@@H](C)CN([C@H](C)CO)C(=O)c2cc(NC(=O)Cc3ccccc3)ccc2O1`, the inhibition is -1.13%. Regarding `COC(=O)N(C)C[C@@H]1OCc2cn(nn2)CCCC(=O)N([C@@H](C)CO)C[C@@H]1C`, the inhibition was 2.64%.

Consider `CNC[C@H]1Oc2ccc(NC(=O)NC(C)C)cc2CC(=O)N([C@H](C)CO)C[C@H]1C`, for which the inhibition was -4.07%. Take `Cc1noc(C)c1NC(=O)Nc1ccc2c(c1)C(=O)N([C@@H](C)CO)C[C@@H](C)[C@@H](CN(C)C(=O)CCCN(C)C)OCCCC[C@@H](C)O2`: the inhibition was -4.32%. `COc1ccc(CN(C)C[C@@H]2Oc3ccc(NC(=O)Nc4ccc(C(F)(F)F)cc4)cc3CC(=O)N([C@H](C)CO)C[C@@H]2C)cc1`: the inhibition was 1.78%. Under `C[C@H]1CN([C@@H](C)CO)C(=O)c2cccc(NS(=O)(=O)c3cn(C)cn3)c2O[C@@H]1CN(C)C` stands 0.914%. Consider `COc1ccc(CN(C)C[C@H]2Oc3c(NC(=O)Nc4c(C)noc4C)cccc3C(=O)N([C@H](C)CO)C[C@@H]2C)cc1`, for which the inhibition was 0.675%. In the case of `C[C@@H]1CCCCO[C@H](CN(C)C(=O)C2CCCCC2)[C@H](C)CN([C@H](C)CO)C(=O)c2cc(NC(=O)Nc3ccccc3)ccc2O1` it was 1.96%; in that of `C[C@@H]1CCCCO[C@@H](CN(C)C(=O)C2CCCCC2)[C@@H](C)CN([C@@H](C)CO)C(=O)c2cc(NS(C)(=O)=O)ccc2O1`, -4.64%; in that of `C[C@@H]1CN([C@@H](C)CO)C(=O)Cc2cc(NC(=O)Nc3ccc4c(c3)OCO4)ccc2O[C@@H]1CN(C)CC1CC1`, 2.45%. Consider `Cc1noc(C)c1NC(=O)N(C)C[C@@H]1Oc2c(NC(=O)c3ccc(-c4nccs4)cc3)cccc2C(=O)N([C@@H](C)CO)C[C@@H]1C`, for which the inhibition is -3.18%. For `C[C@@H]1CN([C@H](C)CO)C(=O)CCCn2cc(nn2)CO[C@H]1CN(C)C(=O)Nc1cccc2ccccc12`, the inhibition is -3.4%. As to `COC(=O)N(C)C[C@H]1OCc2cn(nn2)CCCC(=O)N([C@H](C)CO)C[C@@H]1C`, the inhibition is -1.56%. On to `C[C@H](CO)N1C[C@H](C)[C@H](CN(C)Cc2ccc3c(c2)OCO3)Oc2c(NC(=O)c3ccncc3)cccc2C1=O`, for which the inhibition was -1.01%. With `C[C@H](CO)N1C[C@H](C)[C@H](CN(C)C)Oc2c(NC(=O)Nc3ccc(C(F)(F)F)cc3)cccc2C1=O`, the inhibition was -2.27%.

As for `C[C@@H]1CCCCO[C@H](CN(C)C(=O)Nc2ccccc2)[C@@H](C)CN([C@H](C)CO)C(=O)c2cc(NC(=O)Cc3ccccc3)ccc2O1`, the inhibition was 0.496%. Turning to `C[C@@H]1CN([C@@H](C)CO)C(=O)c2cc(NS(=O)(=O)c3ccccc3)ccc2O[C@@H](C)CCCCO[C@H]1CN(C)Cc1ccncc1`, the inhibition is -2.17%. Turning to `C[C@H](CO)N1C[C@H](C)[C@H](CN(C)S(=O)(=O)c2cccs2)Oc2c(NC(=O)Nc3ccc(C(F)(F)F)cc3)cccc2C1=O`, the inhibition is 3.84%. For `CNC[C@H]1Oc2ccc(NS(=O)(=O)c3cccs3)cc2CC(=O)N([C@H](C)CO)C[C@H]1C`, the inhibition was -0.195%. For `C[C@H]1CN([C@@H](C)CO)C(=O)Cc2cc(NC(=O)C3CC3)ccc2O[C@@H]1CN(C)C(=O)Nc1ccccc1`, the inhibition is -14.8%. In the case of `C[C@H]1CN([C@@H](C)CO)C(=O)c2cccc(NS(=O)(=O)c3cn(C)cn3)c2O[C@@H]1CN(C)CC1CC1` it was -0.875%; in that of `Cc1noc(C)c1NC(=O)Nc1ccc2c(c1)CC(=O)N([C@H](C)CO)C[C@@H](C)[C@H](CN(C)S(=O)(=O)c1ccccc1)O2`, 0.923%; in that of `Cc1noc(C)c1S(=O)(=O)Nc1cccc2c1O[C@H](CN(C)Cc1ccc3c(c1)OCO3)[C@H](C)CN([C@H](C)CO)C2=O`, -8.22%. In the case of `Cc1noc(C)c1NC(=O)N(C)C[C@H]1Oc2ccc(N(C)C)cc2CC(=O)N([C@@H](C)CO)C[C@H]1C` it was -0.258%; in that of `C[C@@H]1CCCCO[C@@H](CN(C)S(=O)(=O)c2cccs2)[C@H](C)CN([C@H](C)CO)C(=O)c2cc(NS(C)(=O)=O)ccc2O1`, -1.23%.

For the molecule `C[C@H]1CN([C@@H](C)CO)C(=O)Cc2cc(NC(=O)Cc3ccccc3)ccc2O[C@@H]1CN(C)S(=O)(=O)c1cccs1`, the inhibition was -0.944%. For `Cc1ccc(S(=O)(=O)Nc2ccc3c(c2)CC(=O)N([C@H](C)CO)C[C@H](C)[C@@H](CN(C)Cc2ccncc2)O3)cc1`, the inhibition is 0.0587%. Turning to `C[C@H](CO)N1C[C@H](C)[C@@H](CN(C)Cc2ccc(C(=O)O)cc2)Oc2ccc(NC(=O)NC3CCCCC3)cc2C1=O`, the inhibition was -0.0517%. For `Cc1noc(C)c1S(=O)(=O)Nc1ccc2c(c1)CC(=O)N([C@@H](C)CO)C[C@@H](C)[C@H](CN(C)C(=O)Nc1ccc(F)cc1)O2`, the inhibition was -0.469%.

For the molecule `COc1ccc(NC(=O)Nc2ccc3c(c2)C(=O)N([C@@H](C)CO)C[C@H](C)[C@@H](CN(C)S(=O)(=O)c2cn(C)cn2)O3)cc1`, the inhibition is 1.4%. Under `COc1ccc(NC(=O)Nc2ccc3c(c2)C(=O)N([C@@H](C)CO)C[C@@H](C)[C@H](CN(C)Cc2ccc(C(=O)O)cc2)O3)cc1` stands 0.138%. In the case of `C[C@@H]1CN([C@@H](C)CO)C(=O)c2cc(NC(=O)CCCN(C)C)ccc2O[C@@H](C)CCCCO[C@H]1CN(C)Cc1ccc2c(c1)OCO2` it was 7.22%; in that of `CC(C)NC(=O)N(C)C[C@H]1Oc2ccc(NC(=O)CCC(F)(F)F)cc2C(=O)N([C@H](C)CO)C[C@@H]1C`, -4.13%; in that of `COc1ccc(S(=O)(=O)Nc2ccc3c(c2)CC(=O)N([C@H](C)CO)C[C@H](C)[C@H](CN(C)S(=O)(=O)c2cn(C)cn2)O3)cc1`, 5.44%. Take `C[C@@H]1CN([C@@H](C)CO)C(=O)Cc2cc(NC(=O)Nc3ccc(C(F)(F)F)cc3)ccc2O[C@@H]1CN(C)C(=O)NC1CCCCC1`: the inhibition was 1.62%. On to `C[C@H]1CN([C@@H](C)CO)C(=O)CCCn2nncc2CO[C@H]1CN(C)C(=O)Nc1ccccc1F`, for which the inhibition is 0.229%. Under `C[C@H](CO)N1C[C@H](C)[C@@H](CN(C)S(=O)(=O)c2ccccc2)Oc2ccc(NC(=O)NC3CCCCC3)cc2C1=O` stands 3.44%; under `COc1ccc(CN(C)C[C@H]2Oc3ccc(NC(=O)Nc4ccc(C(F)(F)F)cc4)cc3C(=O)N([C@@H](C)CO)C[C@@H]2C)cc1`, -6.63%.

`C[C@H](CO)N1C[C@H](C)[C@H](CN(C)C(=O)Nc2ccccc2)Oc2c(NC(=O)c3ccc(-c4nccs4)cc3)cccc2C1=O`: the inhibition was -2.67%. In the case of `C[C@@H]1CCCCO[C@H](CN(C)C)[C@H](C)CN([C@H](C)CO)C(=O)c2cc(NC(=O)Nc3ccc4c(c3)OCO4)ccc2O1`, the inhibition was 7.53%. On to `C[C@@H]1CN([C@H](C)CO)C(=O)c2cc(NS(=O)(=O)c3cn(C)cn3)ccc2O[C@H]1CN(C)C(=O)Nc1ccc2c(c1)OCO2`, for which the inhibition was 0.416%. Take `C[C@@H]1CN([C@@H](C)CO)C(=O)CCCn2cc(nn2)CO[C@H]1CN(C)C(=O)Nc1ccc(-c2cccs2)cc1`: the inhibition is -3.35%. For the molecule `Cc1noc(C)c1NC(=O)N(C)C[C@@H]1OCCCC[C@@H](C)Oc2ccc(NC(=O)Cc3ccccc3)cc2C(=O)N([C@@H](C)CO)C[C@@H]1C`, the inhibition is 4.99%. `Cc1cc(C(=O)Nc2cccc3c2O[C@@H](CN(C)CC2CC2)[C@@H](C)CN([C@@H](C)CO)C3=O)n(C)n1`: the inhibition is -1.14%.

Turning to `C[C@H](CO)N1C[C@H](C)[C@@H](CN(C)C(=O)Nc2ccc3c(c2)OCO3)Oc2ccc(N(C)C)cc2C1=O`, the inhibition is -2.04%. Regarding `Cc1noc(C)c1NC(=O)Nc1ccc2c(c1)C(=O)N([C@H](C)CO)C[C@H](C)[C@H](CN(C)C(=O)Nc1c(C)noc1C)OCCCC[C@H](C)O2`, the inhibition is -1.94%. In the case of `C[C@H]1CN([C@@H](C)CO)C(=O)c2cccc(NS(C)(=O)=O)c2O[C@H]1CN(C)Cc1ccncc1` it was 7.75%.

For the origin of these results see PubChem BioAssay AID434961 (Broad Institute, 2010).
